Source: PubChem
Only some compounds are listed: those with a hit (about 21% of all), similar ones and a draw of the others.
ELG1 DNA repair: ELG1-dependent DNA repair inhibition; HEK293T ELG1-luciferase reporter, luminescence, 16 h; DNA damage induced by 5-fluorouridine; Potency, µM (titrated, usually from 46.1 µM), usual class: inhibitors; 2.3% of 330,000 active; further: nearly all actives have a fitted effect of over 55% in size
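DMSO vehicle served as the neutral condition. Each well held 2,000 cells given 5-fluorouridine plus compound; after 16 hr at 37 °C/5% CO2, ONE-Glo was added and luciferase measured 30 min later.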
IL1B secr inh: inflammasome signaling inhibition, IL-1 beta readout; AID 743279; 4.7% of 360,000 active; THP-1 LPS/ATP IL-1B secretion, AlphaLISA, 16 h; active compounds read low; activity change, % at 57.5 µM; in the data active means activity change below about -50%; inconclusive means mostly about -30% to -49%
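THP-1 cells pretreated 1 hr with compounds (up to 57.5 uM final), then stimulated with LPS (250 ng/mL final) plus ATP (1.25 mM final); secreted IL-1B measured by AlphaLISA after 16 hr, decreased signal indicating inhibition.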
VP16 counter: inhibits Gal4-VP16 luciferase reporter, ROR gamma counter-screen; 3.5% of 310,000 active; AID 2546; Drosophila S2 Gal4-VP16 UAS-luciferase, luminescence, 20 h; Potency, µM (highest dose often 53.6 µM), usual class: inhibitors;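 further: Gal4-VP16 expression switched on by copper sulfate through the metallothionein promoter; nearly all actives have a fitted effect of over 50% in size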
RORgamma inh: inhibitors of mouse ROR gamma transcriptional activity | P51450 | Drosophila S2 Gal4-RORgamma UAS-luciferase reporter, 20 h | Potency, µM (doses to about 53.6 µM), most hits filed as inhibitors | 5.4% of 310,000 active | AID 2551; further: nearly all actives have a fitted effect of over 60% in size
Target sequence (P51450 whole entry, looked up, the tested form may be a part): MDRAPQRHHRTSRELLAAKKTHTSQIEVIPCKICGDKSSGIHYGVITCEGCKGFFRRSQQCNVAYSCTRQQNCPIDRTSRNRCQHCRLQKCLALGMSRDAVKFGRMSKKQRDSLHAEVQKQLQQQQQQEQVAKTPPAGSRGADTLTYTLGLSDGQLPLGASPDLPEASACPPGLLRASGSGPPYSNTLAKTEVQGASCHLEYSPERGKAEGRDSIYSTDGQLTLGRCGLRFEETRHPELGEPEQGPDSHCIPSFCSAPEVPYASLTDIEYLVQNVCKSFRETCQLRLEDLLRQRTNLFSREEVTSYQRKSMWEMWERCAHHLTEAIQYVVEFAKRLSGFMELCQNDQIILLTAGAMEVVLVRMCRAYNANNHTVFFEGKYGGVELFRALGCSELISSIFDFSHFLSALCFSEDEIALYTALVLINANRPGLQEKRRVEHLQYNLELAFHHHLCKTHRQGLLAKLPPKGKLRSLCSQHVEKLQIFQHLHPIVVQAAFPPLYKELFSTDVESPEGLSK
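ROR gamma transcriptional activity was tracked as Gal4-UAS luciferase output in stably transfected Drosophila Schneider cells, with compound added 1 hr before 700 uM copper sulfate induction and a 20 hr ambient-temperature incubation.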
DT40 TDP1 CPT: growth inhibition of DT40 Tdp1-/-;hTDP1 cells with camptothecin (screen for TDP1 inhibitors); chicken DT40 Tdp1-/-;hTDP1 cells + 20 nM CPT, ATP luminescence, 48 h; Potency, µM (highest dose often 46.2 µM), most hits filed as inhibitors; 12% of 420,000 active; further: nearly all actives have a fitted effect of over 55% in size
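Chicken DT40 Tdp1-/- cells stably complemented with human TDP1 were seeded at 400 cells/well in medium containing 20 nM camptothecin, exposed to pin-transferred compounds, and grown at 37 °C for at least 48 hr. Viability was read as ATP luminescence.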
DT40 TDP1 no CPT: qHTS for Inhibitors of human tyrosyl-DNA phosphodiesterase 1 (TDP1): qHTS in cells in absence of CPT; DT40 Tdp1-/- hTDP1 cells, no CPT, ATP luminescence, 48 h; Potency, µM (highest dose often 46.2 µM), actives largely listed as inhibitors; 15% of 420,000 active; further: nearly all actives have a fitted effect of over 55% in size
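Camptothecin absent (DMSO only). Human TDP1-complemented DT40 knockout cells, 400 cells/well, 37 °C for minimum 48 hr; ATP measured via CellTiter-Glo, 30 min dark incubation, luminescence.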
Hits are given with their value; n = inactive; u = inconclusive; x = no result shown. Unless noted, the call rests on the fitted dose curve; in most records, active means well fitted curve in the direction sought with a large enough effect; inconclusive means small, poorly fitted or top-dose-only effect, or another doubt; inactive means no such curve, though single readings can be large; an effect the other way counts as inactive or inconclusive.

SMILES	ELG1 DNA repair	IL1B secr inh	VP16 counter	RORgamma inh	DT40 TDP1 CPT	DT40 TDP1 no CPT
CC(=O)N1CCN(S(=O)(=O)c2cccc(C(=O)OCc3cccc(F)c3)c2)CC1	n	n	x	x	u	23µM
COc1ccc(Cl)cc1NC(=O)Nc1ccccc1C(N)=O	n	n	n	n	18µM	8.2µM
COc1ccc(CNS(=O)(=O)c2ccc(F)c(C(=O)Nc3ccccc3OC)c2)cc1	u	n	n	n	n	n
Cc1ccccc1-c1nc(S(=O)(=O)c2ccc(Br)cc2)c(NCc2cccnc2)o1	u	u	n	n	n	n
Cc1ccc(-n2nc3ccc(NC(=O)/C=C/c4ccco4)cc3n2)cc1	u	n	n	n	21µM	u
COc1ccc(-c2noc(CN(C(=O)C(C)(C)C)C(C)C)n2)cc1	u	n	n	n	u	u
CCOc1cc(NC(=O)c2ccccn2)c(OCC)cc1NC(=O)c1cccc(C)c1	u	n	n	n	4.1µM	1.8µM
COc1ccc2cc(C(=O)C3CCCN(C(=O)c4cnccn4)C3)ccc2c1 (stereo unspecified)	n	n	n	n	u	u
COc1ccc(CCNC(=O)c2cc(S(=O)(=O)N3CCc4ccccc43)ccc2F)cc1OC	x	n	x	x	12µM	6.5µM
O=C(N=C1SC2CS(=O)(=O)CC2N1c1ccc(Cl)c(Cl)c1)C1CCCO1 (stereo unspecified)	n	n	n	n	n	n
S=C(Nc1ccc2c(c1)OCO2)Nc1ccc2c(c1)OCO2	n	n	u	n	n	n
O=C(O)C1CCC(Cn2c(SCc3cc(=O)n4ccccc4n3)nc3ccsc3c2=O)CC1 (stereo unspecified)	n	n	n	n	n	u
COc1ccccc1Cc1c(-c2ccco2)nc2cc(C)c(Br)c(C)n12	x	n	x	x	u	23µM
C/C(=C\C(=O)c1ccc(Cl)s1)N(C)C	n	n	u	7.1µM	n	n
Cc1occc1-c1nnc(SCC(=O)Nc2ccccc2N2CCCCC2)n1C	u	-53	n	u	18µM	18µM
O=C(NCCO)C(=O)NCC(c1cccs1)S(=O)(=O)c1ccc(F)cc1 (stereo unspecified)	x	n	x	x	n	n
Cc1ccsc1/C=N/NC(=O)Cc1ccc(Cl)cc1	n	n	n	n	u	u
CC1(C2CC(=O)c3c(O)ccc(O)c3C2)OCCO1 (stereo unspecified)	x	n	x	x	n	u
Cc1cccc(C(=O)Nc2ccc(OCc3cc(=O)n4ccc(C)cc4n3)cc2)c1	x	x	x	x	n	n
CN1c2ccccc2C2(C)CCCC3=Cc4cccc([N+](=O)[O-])c4OC312 (stereo unspecified)	n	n	u	n	u	16µM
Cc1ccc(NC(=O)C2CCN(S(=O)(=O)c3ccc4ccccc4c3)CC2)nc1	u	n	x	x	n	u
O=C(Nc1ccc(Oc2ccccc2)cc1)c1csc(COCCO)n1	x	n	x	x	u	u
Cc1ccc(SCc2c(C(=O)N/N=C/c3cccs3)nnn2-c2nonc2N)cc1	x	n	x	x	n	u
Cc1ccc(S(=O)(=O)Nc2nc3ccccc3nc2Nc2cccc(S(=O)(=O)N3CCCC3)c2)cc1	20.6µM	n	n	u	u	u
CCOc1ccccc1NC(=O)c1c(NC(=O)c2ccccc2)sc2c1CCCC2	x	x	x	x	4.1µM	u
SMILES	ELG1 DNA repair	IL1B secr inh	VP16 counter	RORgamma inh	DT40 TDP1 CPT	DT40 TDP1 no CPT
CC1(C(=O)NS(=O)(=O)c2cccc(F)c2)CCN1C(=O)c1ccccc1CCc1ccccc1 (stereo unspecified)	x	n	x	x	u	n
Cc1cc(C)cc(OCC(=O)OCC(=O)c2cc(C)n(C3CC3)c2C)c1	n	n	n	n	n	n
COCCn1c(=O)c(-c2ccc(Cl)cc2)nc2cnc(N3CCNCC3)nc21	x	x	n	n	6.5µM	12µM
COc1ccc2c(c1)C(=O)Cc1ccccc1O2	x	n	x	x	n	21µM
CN(C)CC/C=C1/c2cc(F)ccc2Sc2ccc(Cl)cc21	x	-51	x	x	u	18µM
CCOC(=O)c1sc(NC(=O)CCN2CCCCCC2)c(C(=O)OCC)c1C	n	-99	u	11µM	u	u
Cc1ccc(C)c(OC(=O)CSc2nnc(-c3ccc4c(c3)OCO4)o2)c1	x	x	x	x	n	n
c1ccc(-c2cn(C[C@H]3CC[C@H](Cn4cc(-c5ccccn5)nn4)O3)nn2)nc1	n	n	u	n	n	n
COc1nc(N)nc2nc[nH]c12	n	-77	n	n	n	n
CCN(C(=S)Nc1ccc(OC(F)F)cc1)C1CCCCC1	n	u	n	u	n	n
Cc1nc2c(C)cccc2cc1C(=O)N/N=C/c1ccc(C(=O)O)cc1	n	n	n	n	u	u
CC/C(C)=N\Nc1nc(-c2cc3cc(OC)ccc3oc2=O)cs1	u	n	u	u	u	18µM
CN1CCN(c2ncc3nc(-c4cccc(C#N)c4)c(=O)n(CCc4ccccc4)c3n2)CC1	x	x	n	n	u	u
COc1ccc(-c2nc3cnc(N(C)C)nc3n(C)c2=O)cc1	x	x	n	n	n	n
O=C(NCCCN1CCOCC1)c1cc(-c2ccc(Cl)s2)nc2ccccc12	n	-78	x	x	u	u
COc1cc(OC)cc(-c2c(-c3ccc(F)cc3)c3cc(-c4ccc(OC)nc4)ccc3n2C)c1	n	n	x	x	u	23µM
Cn1c(=O)c2c(nc(OCCc3ccccc3)n2C)n(C)c1=O	u	n	n	n	u	n
Cc1cc(C)c(NS(=O)(=O)c2cc(-c3onc(C)c3C)ccc2C)c(C)c1	x	x	x	x	13µM	8.2µM
CCCCn1c(N)c(N(C)C(=O)c2ccc(-n3cccn3)cc2)c(=O)[nH]c1=O	n	n	x	x	n	n
O=C(Nc1ccc2nc(SCC(=O)N3CCCC3)sc2c1)c1ccccc1F	x	x	x	x	16µM	16µM
O=C(Nc1ccncc1)c1ccc(S(=O)(=O)Nc2ccccc2)cc1	u	n	n	n	15µM	12µM
O=C(N/N=C/c1ccc(O)c([N+](=O)[O-])c1)c1ccncc1	u	n	n	n	n	n
CCC(C(=O)O)C1OC(C(C)C(O)C(C)C(=O)C(CC)C2OC3(C=CC(O)C4(CCC(C)(C5CCC(O)(CC)C(C)O5)O4)O3)C(C)CC2C)C(C)CC1C (stereo unspecified)	x	x	0.45µM	0.89µM	x	x
C=CCC1NS(=O)(=O)OCC1NC(=O)OCC(Cl)(Cl)Cl (stereo unspecified)	n	n	n	n	n	n
C=C(C)C1Cc2c(C)nn(-c3ccccn3)c2C1 (stereo unspecified)	n	n	u	13µM	u	u
